High-throughput results: PubChem, Broad Institute
Only some compounds are listed: those with a hit (about 3.9% of all), similar ones and a draw of the others.
Wnt bcat act – activators of Wnt/beta-catenin signaling | activation, % at 9.35 µM | 300,000 compounds, 1.2% hits | Wnt/beta-catenin reporter cell assay, activator, plate reader; in the data active means activation above about 30%, passing the limit was not always enough; inconclusive means no clear call, values can overlap the other calls
esBAF inh – blocks esBAF chromatin remodeling in mouse ES cells; Bmi1-luciferase knock-in reporter, 24 h; 100% = twice the neutral-well signal; 350,000 compounds, 2% hits; reporter increase, % at 12.5 µM; in the data active means activation above about 40%; inconclusive means no clear call, values can overlap the other calls;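 further: a rise in the Bmi1 reporter signal indicates esBAF inhibition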
HSF1 activator – increases HSF-1 driven luciferase reporter signal; 300,000 compounds, 1.7% hits; activation, % at 9 µM; NIH3T3-HGL HSF-1 luciferase reporter, MG132, 8 h; 100% = twice DMSO control signal; AID 504408;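 active means mean replicate activation of at least 50% with a set share of replicates each reaching 50%; inconclusive means only one of those two conditions met; inactive means mean below 50% and too few replicates reaching it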
MITF act – increases MITF-driven TRPM1 promoter luciferase signal. SK-MEL-5 TRPM1-promoter luciferase, 24 h; % of positive control, neutral wells = 0. activation, % at 12.5 µM. 300,000 compounds, 0.75% hits. AID 588334;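 active means mean activation of at least 80% with every replicate also reaching 80%; inconclusive means mean reaches 80% but some replicate falls short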
HSF1 inh – HSF1 inhibition; NIH3T3-HGL HSE-luciferase, MG132-induced, luminescence 8 h; active compounds read low; activity change, negative = inhibition, % at 7.5 µM (by protocol); 300,000 compounds, 0.77% hits; AID 2098;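 active means more than half of replicate wells show activity change below -50%, luminescence cut by over half; inconclusive means some wells, but at most half, below -50%; inactive means no replicate well below -50%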;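 further: luciferase reports HSF-1 transcriptional activity via heat shock element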
Each line names hits and unclear results; the compound was inactive in the other large screens.

COc1ccccc1-c1cc(C(F)(F)F)nc(S(=O)(=O)CCCC(=O)N2CCCCC2C)n1 (stereo unspecified)	HSF1 activator 79
CCCc1cc(NCCCn2ccnc2)n2nc(C)c(-c3ccccc3)c2n1	Wnt bcat act 32 (no result: esBAF inh)
Cc1ccc(S(=O)(=O)Nc2ccc3c(c2)C(=O)N([C@@H](C)CO)C[C@H](C)[C@@H](CN(C)S(=O)(=O)c2cn(C)cn2)OCCCC[C@H](C)O3)cc1	none (no result: Wnt bcat act, HSF1 activator, MITF act, HSF1 inh)
O=C(c1ccc(F)cc1)c1ccc(-c2ccc(F)cc2)nc1	esBAF inh 43.8
Cc1cccc(N=c2oc3cc(O)ccc3cc2C(N)=O)c1	Wnt bcat act 40, esBAF inh 58, HSF1 activator 58
C[C@@H]1CCCCO[C@H](CN(C)S(=O)(=O)c2ccc(Cl)cc2)[C@@H](C)CN([C@@H](C)CO)C(=O)c2cc(NC(=O)C3CCCCC3)ccc2O1	none (no result: Wnt bcat act, HSF1 activator, MITF act, HSF1 inh)
Cc1noc(C)c1NC(=O)Nc1ccc2c(c1)C(=O)N(C)[C@H]1CC[C@@H](CC(=O)N[C@H]3CCN(Cc4ccccc4)C3)O[C@@H]1CO2	none (no result: Wnt bcat act, HSF1 activator, MITF act, HSF1 inh)
Cn1c(=O)c2nc(NCc3ccccc3)cnc2n(C)c1=O	none
Cc1ccc(-n2nc3ccc(N)cc3n2)cc1C	Wnt bcat act 31
O=C(Nc1ccc2nn(-c3ccccc3)nc2c1)c1cccnc1	esBAF inh 53 (no result: HSF1 activator, HSF1 inh)
O=C(Nc1cccs1)Nc1c(F)c(F)cc(F)c1F	HSF1 activator 59 (no result: esBAF inh)
Cc1ccc(S(=O)(=O)Nc2ccc3c(c2)CC(=O)N([C@@H](C)CO)C[C@@H](C)[C@@H](CN(C)Cc2ccc(-c4ccccc4)cc2)O3)cc1	none (no result: Wnt bcat act, HSF1 activator, MITF act, HSF1 inh)
CCCNC(=O)Nc1cccc(C(=O)OC)c1	Wnt bcat act 34 (no result: esBAF inh)
CCc1c(C)c(C#N)c2nc3ccccc3n2c1Cl	HSF1 activator 435 (no result: Wnt bcat act, esBAF inh, MITF act)
c1ccc(-c2cn3c(n2)SCC3)cc1	none
COc1ccc(Cc2c(-c3cccc(Br)c3)nc3ccc(Br)cn23)c(C)c1	none (no result: HSF1 activator, MITF act, HSF1 inh)
CN1C(=O)c2cc(NC(=O)C3CC3)ccc2OC[C@H]2O[C@@H](CC(=O)NCCc3ccncc3)CC[C@H]21	none (no result: Wnt bcat act, HSF1 activator, MITF act, HSF1 inh)
Cc1ccc(S(=O)(=O)N(C)C[C@H]2Oc3ccc(NC(=O)Nc4ccccc4)cc3C(=O)N([C@@H](C)CO)C[C@@H]2C)cc1	none (no result: Wnt bcat act, HSF1 activator, MITF act, HSF1 inh)
Cc1cc(C)cc(NC(=O)CCn2cnc3cc(C)c(C)cc32)c1	Wnt bcat act 38 (no result: esBAF inh)
CC(=O)Nc1ccc2c(c1)Cc1ccc(Cl)cc1-2	esBAF inh 46 (no result: HSF1 activator, HSF1 inh)
Nc1nc(Nc2ccccc2F)nc(N2CCCC2)c1[N+](=O)[O-]	esBAF inh 70, MITF act 88
CCCC#Cc1ccc2c(c1)O[C@H](CN(C)Cc1ccccn1)[C@H](C)CN([C@H](C)CO)S2(=O)=O	none (no result: Wnt bcat act, HSF1 activator, MITF act, HSF1 inh)
CC(C)c1cc2c(c(O)c1O)[C@@]13CCCC(C)(C)C1CC2OC3=O (stereo partly specified)	HSF1 activator 66 (no result: MITF act)
Cc1ccc2c(COC(=O)c3ccc(NC(=O)CC#N)cc3)cc(=O)oc2c1C	HSF1 activator 55.7
Cc1cccc(C)c1OCc1nc2ccccc2[nH]1	none (no result: esBAF inh)
Cc1noc2ncnc(N3CCCC3)c12	none
C[C@@H](NC(=O)C[C@@H]1C=C[C@H](NC(=O)Cc2ccccn2)[C@H](CO)O1)c1ccccc1	none (no result: Wnt bcat act, HSF1 activator, MITF act, HSF1 inh)
COc1ccccc1NC(=O)/C=C\c1ccco1	esBAF inh 54
COc1cc(NC(=O)c2cc(C)nc3ccccc23)cc(OC)c1	HSF1 inh -60 (no result: esBAF inh)
O=C1C2C3C=CC(C3)C2C(=O)N1/N=C/c1cn(Cc2ccccc2)c2ccccc12 (stereo unspecified)	none (no result: Wnt bcat act, MITF act)
O=C(NCC1CCCO1)C(c1cccnc1)N(C(=O)Cc1cccs1)c1ccccc1 (stereo unspecified)	esBAF inh 69
CC(=O)c1cccc(OCc2cc(C(=O)N(C)Cc3cnccn3)no2)c1	MITF act 96 (no result: esBAF inh)
COc1ccc(-c2cc3onc(-c4c(Cl)cccc4Cl)c3c(=O)n2C)cc1	none (no result: HSF1 activator, HSF1 inh)
Cc1ccc2c(c1)C(=NC1CCCCC1)c1cc3ccccc3nc1-2	HSF1 activator 60.1 (no result: esBAF inh)
CC(C)NC(=O)Nc1ccc2c(c1)CC(=O)N([C@@H](C)CO)C[C@@H](C)[C@@H](CN(C)C(=O)NC1CCCCC1)O2	none (no result: Wnt bcat act, HSF1 activator, MITF act, HSF1 inh)
Cc1csc2nc(CSc3nc4ccccc4o3)c(Br)n12	HSF1 activator 110, MITF act 91 (no result: Wnt bcat act, esBAF inh)
CCCC(=O)Nc1ccc2c(c1)OC[C@@H](C)N(Cc1ccccn1)C[C@H](C)[C@H](OC)CN(C)C2=O	none (no result: Wnt bcat act, HSF1 activator, MITF act, HSF1 inh)
COC(=O)c1ccc(NC(=O)c2cccc(OC)c2)cc1	esBAF inh 47
C#CCNC(=O)c1cc(-c2ccccc2)sc1N	none (no result: esBAF inh, HSF1 activator, MITF act, HSF1 inh)
CC(C)c1ccc(OCC(=O)N2CCCCCC2)c(Br)c1	Wnt bcat act 43, esBAF inh 51, HSF1 activator 101
COc1ccc(-c2csc(Nc3cccc(C)n3)n2)cc1	none (no result: MITF act)
CCCNC(=O)N[C@H]1C=C[C@@H](CC(=O)NCCc2ccccc2)O[C@H]1CO	none (no result: Wnt bcat act, HSF1 activator, MITF act, HSF1 inh)
Cc1ccc2c(c1)Sc1ccccc1CC2=O	esBAF inh 61.0
